Source: the supplement of paper PMC10849652
Targets with a hit are over-represented here; the source holds about 7,900 in all. About 0.6% of all pairs of compound and target were hits.

compound: COC(=O)N[C@@H](C)CNc1nccc(-c2cn(C(C)C)nc2-c2cc(Cl)cc(NS(C)(=O)=O)c2F)n1 [encorafenib]; assay: log2 fold change, soluble protein after heating vs DMSO (PISA); higher = thermal stabilisation; K562 cells, 10 uM, 30 min; active = over 0.2 and 3.5 SD of the protein, either way, in both replicates (recomputed)
Outline: (§1)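 For each measurement, 10 μM compound was applied for 30 min to K562 cells at 2×10^6 cells/mL. Aliquots were heated for 3 min across 48°C-58°C, pooled, and extracted in PBS with 0.5% NP-40 at 4°C; the supernatant after 21,000xg for 90 min was soluble protein. This was quantified by TMTpro 16plex LC-MS/MS with channel sums equalised, and thermal stability was reported relative to control samples from duplicates, on a log2 fold-change scale.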

Sequence of UniProt Q8N1S5 (Q8N1S5 whole entry, looked up): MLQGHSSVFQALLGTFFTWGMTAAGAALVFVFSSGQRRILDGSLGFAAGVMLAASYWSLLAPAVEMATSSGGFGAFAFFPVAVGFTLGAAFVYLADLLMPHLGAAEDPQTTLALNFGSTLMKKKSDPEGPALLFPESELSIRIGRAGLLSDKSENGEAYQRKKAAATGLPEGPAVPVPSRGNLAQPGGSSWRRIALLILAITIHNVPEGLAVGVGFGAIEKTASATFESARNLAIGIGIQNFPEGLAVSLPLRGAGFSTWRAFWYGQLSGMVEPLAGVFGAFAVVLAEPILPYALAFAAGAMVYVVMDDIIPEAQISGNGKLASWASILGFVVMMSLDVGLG
Sequence of UniProt Q86VD7 (Q86VD7 whole entry, looked up): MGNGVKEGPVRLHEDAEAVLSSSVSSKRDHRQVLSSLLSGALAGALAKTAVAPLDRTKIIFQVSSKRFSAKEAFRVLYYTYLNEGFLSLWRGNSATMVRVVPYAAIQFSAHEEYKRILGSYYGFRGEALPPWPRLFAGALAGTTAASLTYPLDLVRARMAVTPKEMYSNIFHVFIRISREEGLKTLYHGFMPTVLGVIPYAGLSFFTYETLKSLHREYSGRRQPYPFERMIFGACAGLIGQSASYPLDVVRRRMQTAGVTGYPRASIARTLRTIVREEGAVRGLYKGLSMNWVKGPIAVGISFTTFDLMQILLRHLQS
Sequence of UniProt Q9UNL2 (Q9UNL2 whole entry, looked up): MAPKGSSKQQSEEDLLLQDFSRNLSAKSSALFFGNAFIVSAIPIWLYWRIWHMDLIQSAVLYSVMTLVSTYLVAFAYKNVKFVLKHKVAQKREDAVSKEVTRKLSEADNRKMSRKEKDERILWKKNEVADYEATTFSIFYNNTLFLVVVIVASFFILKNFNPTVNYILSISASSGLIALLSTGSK
Sequence of UniProt O95772 (O95772 whole entry, looked up): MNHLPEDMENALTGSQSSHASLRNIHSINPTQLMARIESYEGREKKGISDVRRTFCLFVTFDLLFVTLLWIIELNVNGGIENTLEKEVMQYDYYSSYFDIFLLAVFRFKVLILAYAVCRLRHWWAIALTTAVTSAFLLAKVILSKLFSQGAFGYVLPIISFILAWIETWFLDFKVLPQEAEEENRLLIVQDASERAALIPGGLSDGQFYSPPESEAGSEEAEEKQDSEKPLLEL
Sequence of UniProt P31641 (P31641 whole entry, looked up): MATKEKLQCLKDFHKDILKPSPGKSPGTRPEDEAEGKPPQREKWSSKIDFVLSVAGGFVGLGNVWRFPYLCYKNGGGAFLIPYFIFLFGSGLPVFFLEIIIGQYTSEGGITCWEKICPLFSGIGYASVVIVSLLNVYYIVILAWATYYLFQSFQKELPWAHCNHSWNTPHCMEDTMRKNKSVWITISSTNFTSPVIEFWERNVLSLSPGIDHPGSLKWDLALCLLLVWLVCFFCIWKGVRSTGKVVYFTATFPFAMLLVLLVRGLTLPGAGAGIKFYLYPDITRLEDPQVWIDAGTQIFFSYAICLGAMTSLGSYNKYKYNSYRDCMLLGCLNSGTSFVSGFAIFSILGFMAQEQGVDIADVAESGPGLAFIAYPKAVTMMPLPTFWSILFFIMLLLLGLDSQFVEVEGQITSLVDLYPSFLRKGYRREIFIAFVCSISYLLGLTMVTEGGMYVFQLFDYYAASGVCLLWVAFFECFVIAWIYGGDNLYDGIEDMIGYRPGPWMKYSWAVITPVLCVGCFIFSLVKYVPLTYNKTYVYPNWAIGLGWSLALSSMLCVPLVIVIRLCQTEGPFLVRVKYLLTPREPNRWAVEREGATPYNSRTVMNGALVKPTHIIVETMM
Sequence of UniProt Q9Y5W9 (Q9Y5W9 whole entry, looked up): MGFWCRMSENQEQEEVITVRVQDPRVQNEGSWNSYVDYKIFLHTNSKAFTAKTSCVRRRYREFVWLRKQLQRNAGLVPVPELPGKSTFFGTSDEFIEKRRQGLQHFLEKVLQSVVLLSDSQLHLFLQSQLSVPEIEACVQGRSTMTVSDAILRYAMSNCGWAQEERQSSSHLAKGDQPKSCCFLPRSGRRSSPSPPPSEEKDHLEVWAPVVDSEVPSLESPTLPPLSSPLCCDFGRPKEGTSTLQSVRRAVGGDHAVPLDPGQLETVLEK
Sequence of UniProt Q9Y5B9 (Q9Y5B9 whole entry, looked up): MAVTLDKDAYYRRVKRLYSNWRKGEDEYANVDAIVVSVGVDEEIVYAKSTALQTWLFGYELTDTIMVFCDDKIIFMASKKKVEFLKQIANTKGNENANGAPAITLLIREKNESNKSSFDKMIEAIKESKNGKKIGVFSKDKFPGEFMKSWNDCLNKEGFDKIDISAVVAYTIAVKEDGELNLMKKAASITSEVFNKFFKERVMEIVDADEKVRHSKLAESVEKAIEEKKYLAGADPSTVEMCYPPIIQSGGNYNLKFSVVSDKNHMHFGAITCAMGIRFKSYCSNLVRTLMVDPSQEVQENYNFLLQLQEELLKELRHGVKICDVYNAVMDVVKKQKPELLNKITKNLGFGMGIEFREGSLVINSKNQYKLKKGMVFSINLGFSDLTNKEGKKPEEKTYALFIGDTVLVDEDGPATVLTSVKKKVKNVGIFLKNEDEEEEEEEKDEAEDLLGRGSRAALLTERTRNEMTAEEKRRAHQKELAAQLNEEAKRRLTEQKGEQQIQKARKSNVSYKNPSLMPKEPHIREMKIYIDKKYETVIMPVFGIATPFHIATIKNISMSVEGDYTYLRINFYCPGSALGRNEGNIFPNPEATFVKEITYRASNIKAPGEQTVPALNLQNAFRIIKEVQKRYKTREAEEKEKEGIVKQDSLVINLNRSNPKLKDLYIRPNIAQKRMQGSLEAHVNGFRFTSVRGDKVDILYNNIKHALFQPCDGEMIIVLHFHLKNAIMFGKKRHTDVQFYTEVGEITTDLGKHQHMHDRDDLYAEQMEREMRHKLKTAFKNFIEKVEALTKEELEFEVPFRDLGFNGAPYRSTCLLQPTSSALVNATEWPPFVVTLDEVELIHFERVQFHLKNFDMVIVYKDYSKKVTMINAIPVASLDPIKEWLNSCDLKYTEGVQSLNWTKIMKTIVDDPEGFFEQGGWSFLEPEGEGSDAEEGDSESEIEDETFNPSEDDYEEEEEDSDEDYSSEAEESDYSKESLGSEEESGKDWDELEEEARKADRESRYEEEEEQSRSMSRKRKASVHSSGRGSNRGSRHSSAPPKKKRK
Sequence of UniProt Q969Z0 (Q969Z0 whole entry, looked up): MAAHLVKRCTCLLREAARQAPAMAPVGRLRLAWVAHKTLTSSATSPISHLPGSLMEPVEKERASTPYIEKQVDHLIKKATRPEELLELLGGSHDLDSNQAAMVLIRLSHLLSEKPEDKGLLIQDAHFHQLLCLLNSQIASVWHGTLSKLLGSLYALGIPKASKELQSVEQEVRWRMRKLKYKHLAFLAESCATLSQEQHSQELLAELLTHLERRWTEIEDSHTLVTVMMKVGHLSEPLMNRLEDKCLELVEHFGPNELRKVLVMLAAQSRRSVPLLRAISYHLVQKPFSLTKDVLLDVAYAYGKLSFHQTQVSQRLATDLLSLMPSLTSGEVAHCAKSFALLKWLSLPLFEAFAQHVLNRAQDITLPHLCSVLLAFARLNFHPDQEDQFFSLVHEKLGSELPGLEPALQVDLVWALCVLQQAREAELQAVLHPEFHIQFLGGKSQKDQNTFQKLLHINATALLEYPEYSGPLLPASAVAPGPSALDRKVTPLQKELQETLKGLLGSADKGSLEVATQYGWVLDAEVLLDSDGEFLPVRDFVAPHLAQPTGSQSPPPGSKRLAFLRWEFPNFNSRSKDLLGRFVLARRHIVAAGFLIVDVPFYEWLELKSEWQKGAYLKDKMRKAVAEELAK
Sequence of UniProt Q8IY18 (Q8IY18 whole entry, looked up): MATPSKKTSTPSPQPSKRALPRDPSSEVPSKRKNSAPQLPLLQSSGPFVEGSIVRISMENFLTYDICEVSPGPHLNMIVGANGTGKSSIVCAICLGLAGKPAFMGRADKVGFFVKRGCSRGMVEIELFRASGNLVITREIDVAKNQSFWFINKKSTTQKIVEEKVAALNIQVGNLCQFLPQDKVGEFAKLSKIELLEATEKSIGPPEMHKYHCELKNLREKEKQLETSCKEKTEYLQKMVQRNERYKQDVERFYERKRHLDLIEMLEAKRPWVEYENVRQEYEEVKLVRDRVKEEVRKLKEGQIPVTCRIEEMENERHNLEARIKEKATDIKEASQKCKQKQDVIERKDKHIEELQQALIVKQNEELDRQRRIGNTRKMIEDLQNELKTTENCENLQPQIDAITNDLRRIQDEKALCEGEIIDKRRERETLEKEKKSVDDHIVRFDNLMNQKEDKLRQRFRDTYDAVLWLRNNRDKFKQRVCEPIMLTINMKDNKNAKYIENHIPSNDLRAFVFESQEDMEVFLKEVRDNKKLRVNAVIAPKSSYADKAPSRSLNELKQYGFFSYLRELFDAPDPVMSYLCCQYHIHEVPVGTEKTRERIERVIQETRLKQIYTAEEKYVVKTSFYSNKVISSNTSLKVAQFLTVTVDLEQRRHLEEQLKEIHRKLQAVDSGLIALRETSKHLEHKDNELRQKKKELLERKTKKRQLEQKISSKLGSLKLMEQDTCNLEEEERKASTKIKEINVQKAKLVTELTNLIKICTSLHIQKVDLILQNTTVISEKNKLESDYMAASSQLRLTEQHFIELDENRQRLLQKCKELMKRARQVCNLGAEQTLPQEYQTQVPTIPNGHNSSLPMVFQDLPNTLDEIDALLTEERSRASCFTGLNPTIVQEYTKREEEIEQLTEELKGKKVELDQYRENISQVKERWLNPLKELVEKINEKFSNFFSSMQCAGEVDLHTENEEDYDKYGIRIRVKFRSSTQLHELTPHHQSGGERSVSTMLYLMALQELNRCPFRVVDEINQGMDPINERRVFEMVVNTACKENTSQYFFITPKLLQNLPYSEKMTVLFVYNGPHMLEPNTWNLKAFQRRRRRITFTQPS
Sequence of UniProt P55061 (P55061 whole entry, looked up): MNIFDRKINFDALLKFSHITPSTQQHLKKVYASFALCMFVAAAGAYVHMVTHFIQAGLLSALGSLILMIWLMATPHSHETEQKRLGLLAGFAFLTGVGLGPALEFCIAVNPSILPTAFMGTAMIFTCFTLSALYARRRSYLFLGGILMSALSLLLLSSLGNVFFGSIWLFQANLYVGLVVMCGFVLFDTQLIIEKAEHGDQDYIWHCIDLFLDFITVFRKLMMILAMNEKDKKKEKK

log2 fold change, inactive:
SUGP1 (UniProt Q8IWZ8) -0.003, TBC1D9B (UniProt Q66K14) 0.065, STARD3NL (UniProt O95772) 0.068, SLC25A4 (UniProt P12235) -0.001, SLC30A10 (UniProt Q6XR72) 0.001, SMC5 (UniProt Q8IY18) -0.045, SRPRB (UniProt Q9Y5M8) -0.013, SPR (UniProt P35270) -0.065, TANK (UniProt Q92844) 0.064, SLC4A2 (UniProt P04920) 0.085, TMBIM6 isoform 2 (UniProt P55061) -0.005, SLC25A42 (UniProt Q86VD7) -0.067, SLK isoform 2 (UniProt Q9H2G2) 0.052, TBCD (UniProt Q9BTW9) 0.018, SUPT16H (UniProt Q9Y5B9) 0.113, SUOX (UniProt P51687) 0.001, STK4 (UniProt Q13043) 0.077, TK1 (UniProt P04183) -0.005, SSR3 isoform 2 (UniProt Q9UNL2) 0.001, SRI (UniProt P30626) -0.03, TARS2 (UniProt Q9BW92) 0.015, SNX11 (UniProt Q9Y5W9) -0.074, TATDN2 (UniProt Q93075) 0.099, STXBP2 isoform 3 (UniProt Q15833) 0.176, SLC27A2 (UniProt O14975) 0.015, SNX2 (UniProt O60749) 0, SLC39A11 (UniProt Q8N1S5) -0.077, TBC1D15 isoform 3 (UniProt Q8TC07) 0.068, TBRG4 (UniProt Q969Z0) 0.071, SLC6A6 (UniProt P31641) -0.051, TERF2IP (UniProt Q9NYB0) -0.011, SP1 (UniProt P08047) -0.019, SYNE2 isoform 2 (UniProt Q8WXH0) -0.107, SULT1A1 (UniProt P50225) 0.084, TIMM10B (UniProt Q9Y5J6) -0.022, TAMM41 isoform 3 (UniProt Q96BW9) 0.01, TAX1BP1 (UniProt Q86VP1) 0.025, SNUPN (UniProt O95149) 0.021

compound: COC(=O)[C@H](CCSC)NC(=O)C1=C(C=C(C=C1)NC[C@H](CS)N)C2=CC=CC=C2; assay: as above
Outline: as §1

log2 fold change, inactive:
SUGP1 (UniProt Q8IWZ8) -0.02, TBC1D9B (UniProt Q66K14) 0.027, STARD3NL (UniProt O95772) -0.046, SLC25A4 (UniProt P12235) 0.019, SLC30A10 (UniProt Q6XR72) -0.011, SMC5 (UniProt Q8IY18) -0.014, SRPRB (UniProt Q9Y5M8) -0.064, SPR (UniProt P35270) -0.021, TANK (UniProt Q92844) -0.03, SLC4A2 (UniProt P04920) -0.067, TMBIM6 isoform 2 (UniProt P55061) 0.039, SLC25A42 (UniProt Q86VD7) 0.083, SLK isoform 2 (UniProt Q9H2G2) 0.012, TBCD (UniProt Q9BTW9) -0.007, SUPT16H (UniProt Q9Y5B9) -0.138, SUOX (UniProt P51687) 0.042, STK4 (UniProt Q13043) -0.003, TK1 (UniProt P04183) 0.024, SSR3 isoform 2 (UniProt Q9UNL2) 0.086, SRI (UniProt P30626) -0.022, TARS2 (UniProt Q9BW92) 0.039, SNX11 (UniProt Q9Y5W9) 0.002, TATDN2 (UniProt Q93075) -0.031, STXBP2 isoform 3 (UniProt Q15833) -0.203, SLC27A2 (UniProt O14975) -0.034, SNX2 (UniProt O60749) -0.029, SLC39A11 (UniProt Q8N1S5) -0.082, TBC1D15 isoform 3 (UniProt Q8TC07) -0.003, TBRG4 (UniProt Q969Z0) -0.062, SLC6A6 (UniProt P31641) -0.009, TERF2IP (UniProt Q9NYB0) -0.007, SP1 (UniProt P08047) 0.025, SYNE2 isoform 2 (UniProt Q8WXH0) -0.006, SULT1A1 (UniProt P50225) -0.125, TIMM10B (UniProt Q9Y5J6) -0.117, TAMM41 isoform 3 (UniProt Q96BW9) -0.007, TAX1BP1 (UniProt Q86VP1) 0.054, SNUPN (UniProt O95149) 0.028
